The test system of one assay is Streptococcus suis HE06. The assay is described as follows: percent growth relative to DMSO control; higher = less growth inhibition. As to conditions: 10 µM; incubation time 18 h. The method, then:
(§1)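 CLSI broth microdilution: 5x10^4 CFU of Streptococcus suis (strain P1/7 or HE06) incubated with 10 µM Pathogen Box compound in cation-adjusted Mueller Hinton broth, 37 °C, 5% CO2, 18 h. Growth read as OD600 and expressed as percent of the DMSO-treated control (100%); mean ± SD of three independent experiments.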

For the next assay, the system named is Streptococcus suis P1/7. The assay is described as above. As to conditions: 10 µM; incubation time 18 h. The method, then:
as §1

Each structure is given as a SMILES string. ± gives the standard deviation.

Consider `O=C(C1CCN(c2cc(-n3cccc3)ncn2)CC1)N1CCc2ccccc2C1`, for which the percent growth is 106 ± 15% with Streptococcus suis HE06 and 59.5 ± 45% in the assay with Streptococcus suis P1/7.

In the case of `Cc1ccccc1CN1CCC(O)(c2ccc(Cl)c(C(F)(F)F)c2)CC1`, the percent growth with Streptococcus suis HE06 came out at 93.7 ± 15%; in the assay with Streptococcus suis P1/7, 102 ± 50%.

With `CC(C)(C)c1ccc(N[C@@H]2CCCC[C@H]2NC(=O)c2ccco2)cc1`, the percent growth in the assay with Streptococcus suis HE06 turned out to be 104 ± 7.9%; with Streptococcus suis P1/7 it was 78.1 ± 19%.

With `Cc1ccc2oc(-c3cc(NC(=O)Cc4ccccc4)ccc3Cl)nc2c1`, the values for the percent growth in the assay on Streptococcus suis HE06 and in the assay on Streptococcus suis P1/7 were 93.1 ± 13% and 78.5 ± 4%, respectively.

For the compound `CC[P](CC)(CC)=[Au][S][C@H]1O[C@@H](COC(C)=O)[C@H](OC(C)=O)[C@@H](OC(C)=O)[C@@H]1OC(C)=O`, the percent growth in the assay on Streptococcus suis HE06 is 4.65 ± 3%; in the assay with Streptococcus suis P1/7, 1.51 ± 1.8%.

Consider `COc1ccc(C2(C(=O)Nc3ccc(Br)cc3)CCCC2)cc1`, for which the percent growth was 120 ± 25% with Streptococcus suis HE06 and 92.5 ± 15% in the assay on Streptococcus suis P1/7.

Consider `c1ccc(-c2nc(NC3CCCCC3)cc(C3CC3)n2)nc1`, for which the percent growth worked out at 7.51 ± 12% in the assay with Streptococcus suis HE06 and 0.494 ± 1.2% with Streptococcus suis P1/7.

For `O=C1[C@@H](Oc2ccccc2)[C@@H](c2ccc(Cl)cc2)N1CCn1cnc2c(NCc3ccccc3)ncnc21`, the percent growth in the assay with Streptococcus suis HE06 was 94.9 ± 4.6%; with Streptococcus suis P1/7, 112 ± 21%.

With `CC(Oc1ccccc1)C(=O)Nc1nc(-c2ccccn2)cs1` (stereo unspecified), the percent growth in the assay with Streptococcus suis HE06 worked out at 2.67 ± 2.8%; in the assay with Streptococcus suis P1/7, 2.35 ± 2.4%.

With `COc1ccc(C2=NN(C3CCCCCC3)C(=O)[C@@H]3CC=CC[C@H]23)cc1OCCCCOc1ccc(-c2nn[nH]n2)cc1`, the results for the percent growth with Streptococcus suis HE06 and in the assay on Streptococcus suis P1/7 were 0% and 0.12 ± 0.21%, respectively.

`COc1ccc2nc(C)cc(OCC(=O)NCc3ccccc3)c2c1`: the percent growth came out at 91.7 ± 11% in the assay with Streptococcus suis HE06 and 75.5 ± 9.7% in the assay on Streptococcus suis P1/7.

On to `O=C(C(Cc1c[nH]c2ccccc12)NS(=O)(=O)c1ccc(Cl)cc1)N1CCCCC1` (stereo unspecified), for which the percent growth with Streptococcus suis HE06 was 89.3 ± 4.7%; in the assay on Streptococcus suis P1/7 it was 120 ± 43%.

Consider `Cc1ccc(S(=O)(=O)n2cc(-c3ccnc(N)c3)c3cc(Br)cnc32)cc1`, for which the percent growth was 95.2 ± 32% in the assay with Streptococcus suis HE06 and 61.5 ± 15% in the assay with Streptococcus suis P1/7.

Consider `CC(=O)Nc1ccc(NC(=O)c2cc(-c3cc(Cl)ccc3O)[nH]n2)cc1`, for which the percent growth with Streptococcus suis HE06 was determined as 96.5 ± 11%; in the assay on Streptococcus suis P1/7, 104 ± 13%.

As to `O=C(Nc1ccccc1)c1ccc(-c2cc3ccncc3cc2OC2CCNCC2)s1`, the results for the percent growth in the assay with Streptococcus suis HE06 and in the assay on Streptococcus suis P1/7 were 85.8 ± 20% and 72.3 ± 8.4%, respectively.

As to `COc1cccc(-c2cc3c(Nc4cccnc4)nccc3[nH]2)c1`, the percent growth with Streptococcus suis HE06 is 226 ± 230%; with Streptococcus suis P1/7, 83.9 ± 23%.

For the compound `CO[C@@H](C(=O)N1Cc2[nH]nc(NC(=O)c3ccc(N4CCN(C)CC4)cc3)c2C1)c1ccccc1`, the percent growth in the assay on Streptococcus suis HE06 was found to be 82.9 ± 11%; in the assay with Streptococcus suis P1/7, 86.3 ± 15%.

For the compound `CC[C@H](CO)NCCN[C@H](CC)CO`, the percent growth with Streptococcus suis HE06 worked out at 88.7 ± 6.4%; in the assay on Streptococcus suis P1/7 it was 77 ± 21%.

With `Cn1ccnc1CNCCS(=O)(=O)c1cccc(Nc2ccc(-c3cccc(F)c3)cn2)c1`, the percent growth with Streptococcus suis HE06 came out at 91.4 ± 14%; with Streptococcus suis P1/7 it was 35 ± 38%.

Turning to `CCC(Sc1nc2ccccc2o1)C(=O)Nc1nnc(C)s1` (stereo unspecified), the percent growth in the assay with Streptococcus suis HE06 came to 34.1 ± 46%; in the assay with Streptococcus suis P1/7, 0.154 ± 0.27%.

Take `O=C(c1cc2ccccc2o1)N1CCN(Cc2ccc3c(c2)OCO3)CC1`: the figures for the percent growth in the assay on Streptococcus suis HE06 and with Streptococcus suis P1/7 were 84.6 ± 20% and 102 ± 20%, respectively.

As for `Brc1cncc(-c2cc(NCCCn3ccnc3)nc(-c3ccccc3)n2)c1`, the results for the percent growth with Streptococcus suis HE06 and in the assay on Streptococcus suis P1/7 were 46.7 ± 37% and 43.7 ± 51%, respectively.

Turning to `Cc1[nH]c2ccccc2c1C(c1cccs1)N1CCN(C)CC1` (stereo unspecified), the percent growth came out at 49 ± 25% with Streptococcus suis HE06 and 86.1 ± 38% with Streptococcus suis P1/7.

As to `COc1ccc(Cn2cnc3c(-c4ccco4)nc(Cl)nc32)cc1`, the percent growth in the assay with Streptococcus suis HE06 was 88.5 ± 13%; in the assay with Streptococcus suis P1/7 it was 102 ± 42%.

`CC(=O)N(CCN(C(=O)c1ccc(F)cc1)c1ccccc1)c1ccccc1`: the percent growth stood at 86.6 ± 26% in the assay on Streptococcus suis HE06 and 69 ± 13% with Streptococcus suis P1/7.

Regarding `Cc1nn2c(O)c3c(nc2c1-c1ccc(F)cc1)CCCC3`, the percent growth with Streptococcus suis HE06 worked out at 63.3 ± 22%; in the assay with Streptococcus suis P1/7, 45.5 ± 21%.

As for `Cc1nc(-c2cccc(NCc3ccccc3)c2)[nH]c1C`, the results for the percent growth with Streptococcus suis HE06 and in the assay on Streptococcus suis P1/7 were 60.1 ± 36% and 12 ± 5.5%, respectively.

For the compound `CC(C)C(C(=O)Nc1ccc(S(=O)(=O)N(C)C)cc1)c1ccc(Cl)cc1` (stereo unspecified), the percent growth came out at 110 ± 24% with Streptococcus suis HE06 and 86 ± 22% in the assay on Streptococcus suis P1/7.

For the compound `Cc1cc(OCC(=O)NCc2ccccc2)c2cc(Br)ccc2n1`, the percent growth in the assay with Streptococcus suis HE06 was 94.8 ± 9.9%; in the assay on Streptococcus suis P1/7, 176 ± 160%.

In the case of `CC1(COc2ccc(N3CCC(Oc4ccc(OC(F)(F)F)cc4)CC3)cc2)Cn2cc([N+](=O)[O-])nc2O1` (stereo unspecified), the percent growth in the assay on Streptococcus suis HE06 amounted to 91.7 ± 9.5%; in the assay with Streptococcus suis P1/7, 114 ± 61%.

Turning to `CC(C)C(NC(=O)Cc1cccc2ccccc12)C(=O)Nc1cccc(C#N)c1` (stereo unspecified), the percent growth was found to be 84.6 ± 21% with Streptococcus suis HE06 and 158 ± 100% in the assay on Streptococcus suis P1/7.

As to `CCN(CC)CCCCCCNc1cc(OC)cc2c(C)ccnc12`, the percent growth was 81.6 ± 14% with Streptococcus suis HE06 and 83.2 ± 15% in the assay with Streptococcus suis P1/7.

For the compound `Oc1c(I)cc(I)c2cccnc12`, the percent growth in the assay on Streptococcus suis HE06 is 0.688 ± 0.61%; with Streptococcus suis P1/7, -0.0569 ± 0.099%.

For `COc1ccc(-c2cc(NC(=O)c3ccc(F)cc3Cl)ccc2OC)cc1`, the percent growth with Streptococcus suis HE06 came out at 89.4 ± 3.4%; in the assay with Streptococcus suis P1/7 it was 96 ± 31%.

In the case of `O=C(C1CCCCC1)N1CC(=O)N2CCc3ccccc3C2C1` (stereo unspecified), the percent growth stood at 79.3 ± 24% in the assay on Streptococcus suis HE06 and 102 ± 18% with Streptococcus suis P1/7.

Regarding `Cc1ccc2c(c1C)NC(=O)C21NN=C(c2ccccc2)S1` (stereo unspecified), the percent growth with Streptococcus suis HE06 is 0.434 ± 0.78%; with Streptococcus suis P1/7, 0.432 ± 0.48%.

With `CCC(=O)Nc1ccccc1C(=O)Nc1ccccn1`, the figures for the percent growth in the assay on Streptococcus suis HE06 and in the assay with Streptococcus suis P1/7 were 93.7 ± 5.2% and 103 ± 41%, respectively.

Take `COc1cc(-c2cc(-c3ccc(S(C)(=O)=O)cc3)cnc2N)ccc1O`: the percent growth amounted to 106 ± 34% with Streptococcus suis HE06 and 70.7 ± 22% in the assay on Streptococcus suis P1/7.

The values are drawn from the supplement of paper PMC7866885, “A novel bicyclic 2,4-diaminopyrimidine inhibitor of Streptococcus suis dihydrofolate reductase” (PeerJ, 2021).
